Bioassay records (PubChem BioAssay)
JMJD2A Tudor inh = qHTS Assay for Inhibitors of JMJD2A-Tudor Domain; Lysine-specific demethylase 4A (Homo sapiens), O75164; AlphaScreen JMJD2A-Tudor / H3K4me3 peptide binding; Potency, µM (highest dose often 114 µM), hits mostly inhibitors; 4.4% of 390,000 active; also: nearly all actives have a fitted effect of over 50% in size
HP1b chromo inh = HTS for Inhibitors of HP1-beta Chromodomain Interactions with Methylated Histone Tails; AID 540317, 2011; AlphaScreen HP1-beta / biotin-H3K9me3 peptide binding; Chromobox protein homolog 1 (Homo sapiens), P83916; Potency, µM (doses to about 114 µM), hits mostly inhibitors; 0.56% of 390,000 active; also: nearly all actives have a fitted effect of over 70% in size
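Compound inhibition of the preformed complex between 50 nM HP1-beta and 50 nM biotinylated H3K9me3 peptide was read by AlphaScreen. Buffer was PBS pH 7.4 with 0.01% Tween-20. Incubations ran 30 min at room temperature, with 10 ug/mL donor/acceptor beads.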
PLK1 PBD inh = qHTS for Inhibitors of PLK1-PDB (polo-like kinase 1 - polo-box domain): Primary Screen | Plk1 PBD binding of FITC phosphopeptide, fluorescence polarization | Potency, µM, hits mostly inhibitors | 2.8% of 360,000 active | AID 720504, 2013; also: series mostly up to about 57 µM; nearly all actives have a fitted effect of over 65% in size
BAZ2B block = qHTS Assay for Inhibitors of BAZ2B; Potency, µM (top dose mostly 114 µM), hits mostly inhibitors; Bromodomain adjacent to zinc finger domain protein 2B (Homo sapiens), Q9UIF8; AlphaScreen BAZ2B-H3K14Ac peptide displacement; AID 504333, 2011; 4.4% of 360,000 active; also: nearly all actives have a fitted effect of over 60% in size
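Multi-concentration screen (max 110 uM) measuring displacement of acetylated histone H3 peptide from BAZ2B by AlphaScreen, using 50 nM protein, 50 nM peptide and 10 ug/mL streptavidin donor plus Ni-chelate acceptor beads.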
G9a block = qHTS Assay for Inhibitors of Histone Lysine Methyltransferase G9a; G9a H3K9 monomethylation, AlphaScreen, 2 h; 8.8% of 350,000 active; Histone-lysine N-methyltransferase EHMT2 (Homo sapiens), Q96KQ7; AID 504332, 2011; Potency, µM (highest dose often 102 µM), usual class: inhibitors; also: nearly all actives have a fitted effect of over 75% in size
Target sequence (Q96KQ7 913-1193 limits assumed): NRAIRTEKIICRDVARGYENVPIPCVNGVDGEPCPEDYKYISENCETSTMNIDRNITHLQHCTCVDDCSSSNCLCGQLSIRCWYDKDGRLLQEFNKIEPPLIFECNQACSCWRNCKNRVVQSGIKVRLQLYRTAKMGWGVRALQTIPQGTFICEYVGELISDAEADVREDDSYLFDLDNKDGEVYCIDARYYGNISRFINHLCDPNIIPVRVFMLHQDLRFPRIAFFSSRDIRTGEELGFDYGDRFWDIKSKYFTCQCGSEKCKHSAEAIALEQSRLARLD
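Signal arises when biotinylated H3K9 peptide, once monomethylated, bridges streptavidin donor and antibody-captured acceptor beads. Enzyme at 20 nM was preincubated 15 min with test compounds; peptide 500 nM and SAM 20 uM then reacted for 2 h.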
PI5P4K alpha inh = qHTS for Inhibitors of phosphatidylinositol 5-phosphate 4-kinase (PI5P4K); PI5P4Kalpha enzyme, ADP-Glo luminescence, 60 min; active compounds read low; max response, %; 1.2% of 330,000 active; AID 652105, 2013; active = max response of -50% or lower; inconclusive = between -30% and -50%; inactive = -30% or higher; also: value at the top dose of about 77 µM
Target sequence (P48426 whole entry, looked up): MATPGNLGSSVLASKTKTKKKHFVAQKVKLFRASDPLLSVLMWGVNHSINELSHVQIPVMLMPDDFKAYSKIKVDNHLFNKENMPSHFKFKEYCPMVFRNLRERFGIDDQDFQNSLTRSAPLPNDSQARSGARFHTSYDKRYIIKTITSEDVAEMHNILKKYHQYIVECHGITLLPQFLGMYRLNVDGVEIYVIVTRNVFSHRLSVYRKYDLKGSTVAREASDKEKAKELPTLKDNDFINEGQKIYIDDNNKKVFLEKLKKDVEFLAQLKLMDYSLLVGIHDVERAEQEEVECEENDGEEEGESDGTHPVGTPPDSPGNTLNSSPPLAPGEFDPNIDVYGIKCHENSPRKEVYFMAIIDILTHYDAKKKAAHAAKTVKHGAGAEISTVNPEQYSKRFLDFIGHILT
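Enzyme plus substrate dispensed, test compounds pinned in, then ATP (5 microM final) added. After 60 min at RT, ADP-Glo reagent 1 for 45 min and reagent 2 for 30 min preceded luminescence imaging.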
Each line names hits and unclear results; the compound was inactive in the other large screens. In the library only some 12% were active in any assay of this set; here they are far more common. Unless noted, calls follow the shape of the dose curve; as a rule, active = well fitted curve in the direction sought with a large enough effect; inconclusive = small, poorly fitted or top-dose-only effect, or another doubt; inactive = no such curve, though single readings can be large; an effect the other way counts as inactive or inconclusive.

CCSc1nnc2c(n1)OC(CC)N(C(C)=O)c1ccccc1-2 (configuration not stated)	G9a block inconclusive (no result: PLK1 PBD inh, PI5P4K alpha inh)
CCNc1nc2[nH]c(=O)c3c(c2s1)OC(N)=C(C#N)C3c1ccc(C)cc1 (configuration not stated)	BAZ2B block inconclusive, G9a block inconclusive, PI5P4K alpha inh -67
CCCc1nn(-c2ccccc2)c2c1C(c1cccs1)C(C#N)=C(N)O2 (configuration not stated)	JMJD2A Tudor inh inconclusive, BAZ2B block 40µM, G9a block inconclusive
CCCC(=O)Nc1cccc(-c2cn3c(C)csc3n2)c1	none (no result: PLK1 PBD inh, PI5P4K alpha inh)
O=C(O)C(=O)/C(=C\c1ccc(Cl)cc1)c1ccc2ccccc2n1	JMJD2A Tudor inh 22µM, PLK1 PBD inh inconclusive, BAZ2B block inconclusive
CN(C)/C=C1/C=C(c2ccccc2)OC1=O	G9a block 35µM (no result: PI5P4K alpha inh)
COc1ccc(CNC[C@@H](CCCCN(C)Cc2ccc(OC)cc2)N2C[C@H](c3ccccc3)N(CCc3ccc(Cl)c(Cl)c3)C(=O)C2=O)cc1	JMJD2A Tudor inh 39.8µM, BAZ2B block inconclusive, G9a block inconclusive, PI5P4K alpha inh inconclusive
Cc1cccc(-n2ccc(=O)c(C(=O)Nc3ccc(S(=O)(=O)Nc4onc(C)c4C)cc3)n2)c1	BAZ2B block inconclusive
CNC(=O)Nc1cccc(-c2ccnc(C)n2)c1	none (no result: G9a block)
Cc1ccc(-n2ncc(-c3n[nH]c(=S)o3)c2N)cc1C	PI5P4K alpha inh -76 (no result: JMJD2A Tudor inh, HP1b chromo inh, BAZ2B block, G9a block)
C=CCNc1nc2cc(-c3ccccc3OC)sc2c(=O)n1C	none (no result: JMJD2A Tudor inh, HP1b chromo inh, BAZ2B block, G9a block)
Cc1cnc(C(=O)Nc2nnc(C(C)C)s2)cn1	JMJD2A Tudor inh 0.28µM, BAZ2B block 50µM, G9a block 1µM
CCCOc1ccc(C(=O)NCc2ccco2)cc1	none
COc1ccc(S(=O)(=O)N2CCOC2CNC(=O)C(=O)NCCCN2CCCC2=O)cc1OC (configuration not stated)	none (no result: JMJD2A Tudor inh, HP1b chromo inh, BAZ2B block, G9a block)
COc1ccc(NC(=O)c2cc3ccc(O)cc3o/c2=N\O)cc1	none (no result: G9a block)
S=c1[nH]nc(CCc2nc3ccccc3[nH]2)n1-c1cccc(Cl)c1	JMJD2A Tudor inh 44.7µM, PI5P4K alpha inh inconclusive
CCOC(=O)c1ccc(NC(=O)CN2C(=O)CN(C(C)=O)C2=S)cc1	none (no result: G9a block)
Cc1cc(C)n(-c2nc3ccccc3nc2Nc2cccc(C)c2C)n1	none (no result: PLK1 PBD inh, PI5P4K alpha inh)
COc1ccccc1N=Nc1c(C)[nH][nH]c1=O	BAZ2B block inconclusive, G9a block 35µM
C=CCn1c(CNc2ccccc2)nnc1SCC(=O)N/N=C/c1ccc(O)cc1O	HP1b chromo inh inconclusive, PLK1 PBD inh 27µM, BAZ2B block inconclusive
Cc1ccc(S(=O)(=O)N2CCN(CC(=O)N/N=C\c3ccccn3)CC2)cc1	none
COc1ccccc1/C=C/C(=O)Nc1nc(N)n(-c2ccccc2)n1	BAZ2B block 56µM
CCCN(C(=O)CSc1ccccc1C(=O)O)C1CCS(=O)(=O)C1 (configuration not stated)	none (no result: BAZ2B block, G9a block)
CCc1cnc2c(c1SCC(=O)N1CCCCC1)c(=O)n(C)c(=O)n2C	none (no result: PLK1 PBD inh, PI5P4K alpha inh)
CC(=O)Nc1sc(C)c(C)c1C(=O)OCC(=O)N(CC(C)C)c1c(N)n(Cc2ccccc2)c(=O)[nH]c1=O	G9a block inconclusive
Cc1ccc(-c2nnn(CC(=O)N(CC3CCCO3)C(C(=O)NC3CCCC3)c3ccc(O)cc3)n2)o1 (configuration not stated)	none
CC(C)[C@H](NC(=O)N1CCn2c1nc1ccccc12)C(=O)N1CCCCC1	none
O=C(C1CCC(Cn2c(=O)c3sccc3n(Cc3ccccc3)c2=O)CC1)N1CCCCC1 (configuration not stated)	none (no result: PLK1 PBD inh, PI5P4K alpha inh)
COc1ccc(NC(=O)c2oc3c(c2C)-c2nn(Cc4ccccc4Cl)cc2CC3)cc1OC	none (no result: PLK1 PBD inh, PI5P4K alpha inh)
CCOc1ccc(/C(O)=C2/C(=O)C(=O)N(CCOCCO)C2c2cccnc2)cc1 (configuration not stated)	JMJD2A Tudor inh 79µM (no result: G9a block)
Cc1sc2nc(SCC(=O)NCc3ccco3)n(Cc3ccccc3)c(=O)c2c1C	G9a block 50.1µM
CC(C)CC(=O)Nc1nnc(S(=O)(=O)N(C)Cc2ccc(Cl)cc2)s1	none (no result: PLK1 PBD inh, PI5P4K alpha inh)
Cc1[nH]c2ccc(C(=O)N3CCN(c4ccc(F)cc4)CC3)cc2c1C	JMJD2A Tudor inh 50.1µM, BAZ2B block 35.5µM, G9a block 79.4µM
Cc1ccc(C(=O)Nc2cc(Cl)ccc2-n2cncn2)o1	G9a block 8.9µM
O=C(NC(Cc1cn(Cc2ccccc2)cn1)C(=O)O)OCC1c2ccccc2-c2ccccc21 (configuration not stated)	none (no result: JMJD2A Tudor inh, HP1b chromo inh, BAZ2B block, G9a block)
CCc1cc(-c2[nH]ncc2-c2ccc3c(c2)OCO3)c(O)cc1O	JMJD2A Tudor inh 32µM, HP1b chromo inh inconclusive, BAZ2B block 32µM, G9a block inconclusive (no result: PI5P4K alpha inh)
COc1ccc(N2CCN(c3oc(/C=C/c4ccccc4OC)nc3C#N)CC2)cc1	JMJD2A Tudor inh inconclusive, HP1b chromo inh inconclusive, BAZ2B block 3.2µM, G9a block inconclusive (no result: PLK1 PBD inh, PI5P4K alpha inh)
CCOC(=O)c1[nH]c(C)c(C(=O)OC)c1C	none
CNc1nc2[nH]c(=O)c3c(c2s1)OC(N)=C(C#N)C3c1ccccc1 (configuration not stated)	PI5P4K alpha inh inconclusive
Cc1ccc(NC(=S)N(CCN2CCOCC2)Cc2ccccc2F)cc1	none
Cc1ccc(NC(=O)/C(C#N)=C(\N)C(Cl)(Cl)Cl)nc1	PLK1 PBD inh 24µM, BAZ2B block 56µM, G9a block inconclusive
COc1cc(OC)cc(N2C(=O)N(CC(=O)c3ccc(F)cc3)c3ccccc3S2(=O)=O)c1	none (no result: PLK1 PBD inh, PI5P4K alpha inh)
O=C(NC1=C(Nc2ccc(F)cc2)C(=O)c2ccccc2C1=O)c1ccc(Cl)cc1	HP1b chromo inh inconclusive, G9a block 5.01µM
